# Measurements reported in ChEMBL document CHEMBL3988442, “University of Dundee, Small-Polar-MMV Screening Library” (2021).
# Organism: Homo sapiens
# Experiment: To identify inhibition of the IFN signalling (Jak-Stat) pathway via expression of an eGFP reporter gene under the control of an IFN-stimulated response element (ISRE) containing MxA promoter.
# Format: functional
# Set-up: scale not given: direction of the effect not stated beside the values
# Conditions: 30 µM
row,SMILES,Percent Effect [%]
1,COCCNC(=O)C(C)n1cc(Br)cn1 (stereo not given),5.02
2,Cn1nccc1C1CCN(Cc2csc(-c3ncccn3)n2)CC1,13.2
3,Cc1ccc(NS(=O)(=O)CC2=NC(=O)n3cccc3C2=O)cc1,-2.44
4,COc1ccc(C)cc1S(=O)(=O)NCC(c1cccn1C)N(C)C (stereo not given),6.68
5,CSc1ccc(CNC(c2ccccc2)c2nccn2C)cc1 (stereo not given),24.1
6,CCCNC(=O)N1CCN(Cc2cc(C)no2)CC1,2.72
7,CN(Cc1ccco1)Cc1ccccc1CNC(=O)c1ccncc1,-3.63
8,CCc1c(C)sc(NC(=O)CN2CCN(CC)CC2)c1C(=O)OC,-12.9
9,COc1ccc(CN(Cc2cncn2C)CC2CCCO2)cc1OC (stereo not given),-8.46
10,O=c1ccc(-c2cccs2)nn1CN1CCN(Cc2ccccc2)CC1,20.2
11,COCC1Cn2nnc(-c3cnn(C)c3)c2CN1Cc1ccc(C)s1 (stereo not given),48.1
12,CC1CCCCN1c1nc2c(c(=O)[nH]1)CCN(Cc1cccnc1)C2 (stereo not given),2.99
13,O=C(Nc1ccccc1)C1CN(CC2CC2)CC12CCOCC2 (stereo not given),-0.536
14,COCCN1C[C@H]2CC[C@@]3(N=C(C)N(CC4CC4)C3=O)[C@H]2C1,7.83
15,CC(C)c1cc(C(=O)N2CCN(Cc3ccsc3)CC2)n[nH]1,28
16,CCc1c(C(=O)NC2CCS(=O)(=O)C2)cnn1-c1ccc(F)cc1 (stereo not given),-14.4
17,CS(=O)(=O)N1CCCC12CCCN(S(=O)(=O)c1cc(F)cc(F)c1)C2 (stereo not given),14.4
18,COc1ccc(C2CCCCCN2S(=O)(=O)N(C)C)cc1 (stereo not given),6.25
19,CC(Cn1ccnc1)NC(=O)NCCNC(=O)C(C)C (stereo not given),31.2
20,O=C(NCCCn1cncn1)NCC(c1ccco1)N1CCCCC1 (stereo not given),12.4
